Assay outcomes as filed in PubChem.
Shown are actives, neighbours in structure and some others; about 28% of the full set was active somewhere.
CYP2C19 activ: human CYP2C19 activators, primary screen, biochemical, luminescence | Cytochrome P450 2C19 (Homo sapiens), P33261 | recombinant CYP2C19, luciferin-H EGE luminescence; active compounds read high; 0 = fully inhibited enzyme, 1 = untreated enzyme | activation factor at 5 µM | 96,000 tested, under 10 active | AID 1025, 2008;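 active = activation factor of at least 2 at 5 µM in the primary screen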
CYP2C9 activ: human CYP2C9 activators, primary screen, biochemical, luminescence; Cytochrome P450 2C9 (Homo sapiens), P11712; recombinant CYP2C9, luciferin-H conversion; active compounds read high; factor 1 = untreated enzyme, 0 = blocked; activation factor at 5 µM; 1.4% of 96,000 active;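 active = activation factor of 2 or more for CYP2C9 at a 5 µM dose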
Target sequence (P11712 whole entry, looked up): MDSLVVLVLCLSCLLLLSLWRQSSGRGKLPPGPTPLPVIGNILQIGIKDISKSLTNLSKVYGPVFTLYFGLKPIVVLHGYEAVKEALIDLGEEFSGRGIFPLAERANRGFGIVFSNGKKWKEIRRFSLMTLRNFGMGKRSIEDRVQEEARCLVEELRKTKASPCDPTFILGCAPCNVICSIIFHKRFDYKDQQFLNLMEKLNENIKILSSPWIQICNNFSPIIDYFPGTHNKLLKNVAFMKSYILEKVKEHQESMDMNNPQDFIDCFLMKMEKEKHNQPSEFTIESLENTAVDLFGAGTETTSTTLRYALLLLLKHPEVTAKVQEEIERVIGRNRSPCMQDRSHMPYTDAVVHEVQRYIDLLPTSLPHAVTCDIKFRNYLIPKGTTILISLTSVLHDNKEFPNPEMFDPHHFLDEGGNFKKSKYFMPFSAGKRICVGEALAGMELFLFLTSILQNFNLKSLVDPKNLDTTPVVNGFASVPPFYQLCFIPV
CYP2C19 inhib: blockers of cytochrome P450 2C19 activity – biochemical, luminescence, ADME assay, primary screen. AID 778, 2007. P33261. CYP2C19 Supersomes, luciferin-H EGE luminescence, 30 min. 21% of 96,000 active. inhibition, % at 5 µM;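 active = CYP2C19 inhibition above a set limit at 5 µM in the primary screen, cut at about 50% in these data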
CYP2C9 inhib: blockers of cytochrome P450 2C9 activity – biochemical, luminescence, ADME assay, primary screen | P11712 | CYP2C9 Supersomes, luciferin-H conversion | inhibition, % at 5 µM | 20% of 96,000 active | AID 777, 2007;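 active = blocking of liver enzyme CYP2C9 beyond about 50% at 5 µM, limit read from the data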
PTK2B oligo ant: antagonists of Pyk2 self-association, primary screen, Q293 cells, FERM NanoBiT luminescence, HTS; Protein-tyrosine kinase 2-beta (Homo sapiens), Q14289; active compounds read low; z-score (the deposit names both 25 µM and 10 µM); 0.83% of 99,000 active; AID 1347419, 2020;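 active = Z-score of -3 or lower, scaled per plate to the spread of control and sample wells; inactive = z-score above -3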;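 also: negative z-score means lost luminescence so less FERM oligomerization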
A number is an active result; . = inactive; / = not tested or not shown.

SMILES | CYP2C19 activ | CYP2C9 activ | CYP2C19 inhib | CYP2C9 inhib | PTK2B oligo ant
Cc1ccccc1N1CCN(C(=O)c2ccccc2NC(=O)C2CC=CCC2C(=O)O)CC1 (stereo unspecified) | . | . | . | . | .
Cc1nn(-c2ccccc2)c(C)c1/C=N/NC(=O)c1cc(-c2ccccc2)n[nH]1 | . | . | 70 | 86 | -3
CSc1nc(NCCOCCO)c2sc3nc(-c4ccco4)c4c(c3c2n1)CCC4 | . | . | . | 63 | .
Cc1ccc(NC(=O)c2sc3nc[nH]c(=O)c3c2C)c(C)c1 | . | . | . | . | .
CCCN1c2cccc3cccc(c23)S1(=O)=O | . | 4.4 | 89.9 | . | .
CCNC(=O)C(Sc1ccccc1)c1ccccc1 (stereo unspecified) | / | / | / | / | .
CC1CCN(c2nc(-c3ccncc3)nc3ccccc23)CC1 | . | . | 92.7 | 75.8 | .
Cc1nnc(NCCc2ccccc2)[nH]c1=O | . | . | . | . | .
C/C(=N\NS(=O)(=O)c1ccc(C)cc1)c1ccc(C)s1 | . | . | . | . | .
CCc1sc(C(=O)NC2CCN(C)CC2)cc1Br | . | . | . | . | .
O=C1NC(Nc2nccs2)(C(F)(F)F)C(=O)N1CCc1ccccc1 (stereo unspecified) | . | . | 89 | 85 | .
CCOC(=O)c1ccc2c(c1)nc(SC/C(O)=C(\C#N)c1nc3ccccc3[nH]1)n2CC | . | . | . | . | .
CCOC(=O)C(CC)(CC)C(=O)/C=C/c1cccc(Br)c1 | / | / | / | / | .
O=C(CN1C(=O)CCSc2ccccc21)Nc1ccccc1 | . | . | 92 | 70 | .
Cc1c(Cl)cccc1-c1ccc(/C=N/n2cnnc2)o1 | . | . | 88 | 71 | .
COc1ccc(S(=O)(=O)Nc2ccc(Cl)cn2)c(C)c1C | . | . | . | 53 | .
CN(C)N1C(N)=C(C#N)C(c2cccnc2)C2=C1CC(C)(C)CC2=O (stereo unspecified) | . | . | . | . | .
O=C(CSc1nnc(Cc2ccccc2)o1)NCCc1ccccc1 | . | . | . | . | .
Cc1nc2ccccc2c2c1C(=O)N(C1CCCCCCC1)C2=O | . | . | . | . | .
O=C(O)C1C2C=CC(C2)C1C(=O)NCCCn1ccnc1 (stereo unspecified) | . | . | 88 | 67 | .
COc1ccc(NC(=O)c2cc(-c3ccccc3OC)on2)cc1 | . | . | . | . | .
CCCn1c(SCC(=O)c2cc(OC)ccc2OC)nnc1C(C)C | . | . | 92 | . | .
Cc1cc(C)c(C#N)c(SCCS(=O)(=O)Cc2ccc(Cl)cc2)n1 | . | . | . | . | .
Cc1ccc(S(=O)(=O)N/N=C/c2c(C)nn(-c3ccccc3)c2C)cc1 | . | . | 56 | 75 | .
COC(=O)c1c[nH]n2c(=O)c(Cc3ccc(F)cc3Cl)c(C)nc12 | . | . | . | 71 | .
SMILES | CYP2C19 activ | CYP2C9 activ | CYP2C19 inhib | CYP2C9 inhib | PTK2B oligo ant
Cc1ccc(N(Cc2ccc([N+](=O)[O-])cc2)C(=O)c2ccco2)cc1 | . | . | . | 96 | .
Cc1cc(Br)c(Cl)cc1NC(=O)CN1C(=O)C2C3CC(c4ccccc4)C(C3)C2C1=O (stereo unspecified) | / | / | / | / | .
CCc1cccc(OCCCCN(CC)CC)c1 | . | . | . | . | .
CC(C)Cc1ccc(C(C)C(=O)Nc2nccs2)cc1 (stereo unspecified) | . | . | 51.3 | 67.9 | .
O=C(C1CC1)N(CCc1ccccc1)Cc1nc2ccccc2c(=O)[nH]1 | . | . | 55.8 | 58.0 | .
N#CC1=C(S)N=C(N)C(c2nc(-c3ccccc3)cs2)C12CCCCC2 (stereo unspecified) | . | . | 59.5 | 67.1 | .
COc1ccc(N2CCN(C(c3cc(OC)ccc3OC)c3nnnn3CC3CCCO3)CC2)cc1 (stereo unspecified) | / | / | / | / | .
O=S(=O)(NCCc1csc(-c2ccccc2)n1)c1ccc2c(c1)OCCO2 | . | . | 89.2 | . | .
COc1cc(-c2nnc(SCC(=O)OC3CCCCC3)o2)cc(OC)c1OC | . | . | . | . | .
COc1ccc(OC)c(NC(=O)CSC2=NCCS2)c1 | . | . | . | . | .
COC(=O)[C@@H](NC(=O)N(C1CCCCC1)C1CCCCC1)C(C)C | . | . | . | . | .
Cc1ccc(NC(=O)Cn2c(/C=C/c3ccccc3)nc3ccccc32)cc1C | . | . | 84.9 | 100.0 | -3.84
CC(=O)c1cc(F)c(N2CCN(C(=O)COc3ccc(F)cc3)CC2)cc1C | / | / | / | / | .
CSc1nc(C)cc(SCC(=O)Nc2ccc(Cl)cc2Cl)n1 | / | / | / | / | .
O=C(CSCC(=O)NC1CC1)Nc1ccc2ccccc2c1 | / | / | / | / | .
COc1ccc(Cl)cc1C(=O)CSc1nc(N)cc(N)n1 | . | 4.1 | . | . | .
Clc1ccc2[nH]c3c(N4CCC5(CC4)OCCO5)ncnc3c2c1 | . | . | 76 | 73 | /
CCOC(=O)N1CCN(C(=O)/C(=C/c2ccc(OC)cc2)NC(=O)c2ccccc2)CC1 | . | . | 72 | 77 | .
Cc1ccc(-c2ccc(/C=N\NC(=O)c3cc4c(ccc5ccccc54)o3)o2)cc1[N+](=O)[O-] | . | . | . | . | .
COc1ccc(C(=O)Nn2c(SCC(=O)N3CCC(C)CC3)nc3ccccc3c2=O)cc1 | . | . | . | 85.7 | .
Cc1nn(Cc2ccc(C(=O)Nc3ccc(C(=O)OC(C)C)cc3)o2)c(C)c1Cl | . | . | . | 63 | .
COc1ccccc1N(CC(=O)NC1CCCCC1)C(=O)c1csnn1 | / | / | / | / | .
O=C(OCCOc1ccc(Br)cc1)c1cnccn1 | . | . | 61.6 | . | .
Cc1sc2ncn(CC(=O)N(CC(=O)NC3CCCC3)Cc3cccs3)c(=O)c2c1C | . | . | . | 56 | .
Cc1nnc(NC(=O)c2sc3ccccc3c2Cl)s1 | . | . | . | 55.3 | .
SMILES | CYP2C19 activ | CYP2C9 activ | CYP2C19 inhib | CYP2C9 inhib | PTK2B oligo ant
Cc1ccc(-c2cc(-c3ccccc3Cl)[nH]n2)c(O)c1 | . | . | . | . | .
O=C(CSc1ncnc2c1oc1ccccc12)NCC1CCCO1 (stereo unspecified) | / | / | / | / | .
CCOC(=O)c1cnc(-n2nc(C)cc2C)nc1NC | . | . | . | . | .
CCOC(=O)N1CCC(c2cc(=O)n3[nH]ccc3n2)CC1 | . | . | . | 59 | /
Cc1ccc(S(=O)(=O)Oc2ccc(/C=C(/NC(=O)c3ccccc3)C(=O)Nc3ccccc3)cc2)cc1 | . | . | . | 58.7 | .
CCOC(=O)C1CCCN(C(=O)c2ccc(C)cc2O)C1 (stereo unspecified) | . | . | 81.2 | . | .
Cc1ccc(C(=O)COC(=O)c2n[nH]c(=O)c3ccccc23)cc1 | . | . | . | . | .
C[C@H](N)c1nnc(SCc2ccc(Cl)cc2Cl)o1 | . | . | 100.4 | 81.6 | .
O=C(c1ccco1)N1CCN(C(=O)c2cc3c(=O)oc4ccccc4c3s2)CC1 | . | . | . | 61.0 | .
CC(NC(=O)CN1C(=O)COc2ccccc21)c1ccccc1 (stereo unspecified) | . | 2.2 | 88.6 | . | .
O=C1CCCc2ccccc2N1Cc1cccc(Cl)c1 | . | . | 84 | 72 | .
CCOC(=O)C1CCN(C(=O)CSc2n[nH]c(=O)[nH]c2=O)CC1 | . | . | . | . | .
COc1ccc2cc(CN(Cc3ccco3)C(c3nnnn3C3CCCCC3)C(C)C)c(=O)[nH]c2c1 (stereo unspecified) | . | . | . | . | .
